PubChem BioAssay (NCI)
This is part of a sample that, as a whole, favours compounds with a hit. Of some 83,000 tested, about 20% had one in any assay.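 96-well plates, one dose, 48 hours. Percent growth reported; active if below 10.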 Activity calls are given as the source filed them.

Columns and labels:
Experiment in all cases: NCI-60 one-dose screen, 48 h (100 = growth as untreated, 0 = no growth, -100 = all killed)
Conditions in all cases: 10 µM unless noted
[1] = tested on: SR leukemia
[2] = tested on: RPMI-8226 leukemia
[3] = tested on: OVCAR-8 ovarian
[4] = tested on: OVCAR-5 ovarian
[5] = tested on: OVCAR-4 ovarian
[6] = tested on: SK-OV-3 ovarian
[7] = tested on: IGROV1 ovarian
[8] = tested on: OVCAR-3 ovarian
[9] = tested on: HS 578T breast
[10] = tested on: NCI/ADR-RES ovarian
[11] = tested on: T-47D breast
[12] = tested on: BT-549 breast
[13] = tested on: MDA-MB-435 melanoma
[14] = tested on: SW-620 colon
[15] = tested on: MCF7 breast
[16] = tested on: HCT-116 colon
[17] = tested on: HCC-2998 colon
[18] = tested on: KM12 colon

Measured: growth

CCCCCCCCCCCCCCCCCC(=O)NCCNC(=O)CCCCCCCCCCCCCCCCC
active: [1] 0.967%
inactive: [2] 86.4% | [3] 98.2% | [4] 94.8% | [5] 95% | [6] 84.5% | [7] 66.3% | [8] 96.9% | [9] 107% | [10] 93.9% | [11] 78.6% | [12] 105% | [13] 94.2% | [14] 102% | [15] 71.6% | [16] 70.2% | [17] 82.1% | [18] 96.4%

C=COC(=O)CCOCC(CC)CCCC (stereo unspecified)
inactive: [1] 99.2% | [2] 53.2% | [3] 114% | [4] 103% | [5] 96.2% | [6] 113% | [7] 105% | [8] 98% | [9] 105% | [10] 105% | [11] 95.9% | [12] 93.6% | [13] 99.2% | [14] 105% | [15] 96.3% | [16] 101% | [17] 105% | [18] 99.9%

O=C(Nc1ccc([N+](=O)[O-])cc1)C(=O)Nc1ccc([N+](=O)[O-])cc1
inactive: [1] 101% | [2] 105% | [3] 86.4% | [4] 102% | [5] 121% | [6] 93.5% | [7] 105% | [8] 103% | [9] 95% | [10] 105% | [11] 88.7% | [12] 100% | [13] 106% | [14] 96.5% | [15] 90.6% | [16] 97.3% | [17] 103% | [18] 99%

C=CCc1cc(OC)c(O)c(OC)c1
inactive: [1] 87.1% | [2] 97.6% | [3] 103% | [4] 96.8% | [5] 102% | [6] 103% | [7] 113% | [8] 106% | [9] 107% | [10] 99.8% | [11] 83.7% | [12] 106% | [13] 108% | [14] 114% | [15] 96.9% | [16] 92.6% | [17] 102% | [18] 104%

COc1ccc(Nc2cc(Cl)ccc2C(=O)O)cn1
inactive: [1] 109% | [2] 90.6% | [3] 103% | [4] 107% | [5] 103% | [6] 97.3% | [7] 115% | [8] 94.5% | [9] 95.8% | [10] 109% | [11] 110% | [12] 122% | [13] 122% | [14] 103% | [15] 98.4% | [16] 102% | [17] 110% | [18] 99.2%

COC1OC(COC(C)=O)C(OC(C)=O)C(OC(C)=O)C1OC(C)=O (stereo unspecified)
inactive: [1] 95.5% | [2] 96.4% | [3] 97.9% | [4] 93% | [5] 86.5% | [6] 101% | [7] 118% | [8] 96% | [9] 101% | [10] 95.2% | [11] 91.7% | [12] 101% | [13] 105% | [14] 109% | [15] 93% | [16] 87.4% | [17] 101% | [18] 106%

Nc1ccc(F)cc1F
inactive: [1] 107% | [2] 102% | [3] 116% | [4] 96.3% | [5] 123% | [6] 116% | [7] 105% | [8] 116% | [9] 108% | [10] 108% | [11] 101% | [12] 103% | [13] 107% | [14] 106% | [15] 96% | [16] 88.5% | [17] 113% | [18] 108%

CCCC(=O)CC(=O)c1ccccc1
inactive: [1] 107% | [2] 103% | [3] 93.6% | [4] 101% | [5] 112% | [7] 108% | [8] 99.4% | [9] 106% | [10] 100% | [11] 96.1% | [12] 101% | [13] 110% | [14] 105% | [15] 97.2% | [16] 94.8% | [17] 99.1% | [18] 102%
active: [6] -20%

CCCC(=O)c1cccs1
inactive: [1] 95.8% | [2] 105% | [3] 107% | [4] 100% | [5] 103% | [6] 103% | [7] 110% | [8] 107% | [9] 95.2% | [10] 101% | [11] 86.6% | [12] 101% | [13] 104% | [14] 101% | [15] 94.3% | [16] 100% | [17] 99.8% | [18] 105%

Cc1cc(=O)n(Nc2ccccc2)c(O)c1C#N
inactive: [1] 88.9% | [2] 99.8% | [3] 106% | [4] 105% | [5] 108% | [6] 99.6% | [7] 101% | [8] 98.6% | [9] 100% | [10] 102% | [11] 92% | [12] 107% | [13] 108% | [14] 98.6% | [15] 98.4% | [16] 101% | [17] 112% | [18] 92.9%

CC(=O)OC/C(C)=C\CC(C)COC(C)=O (stereo unspecified)
inactive: [1] 83% | [2] 94.2% | [3] 99.8% | [4] 111% | [5] 105% | [6] 101% | [7] 106% | [8] 112% | [9] 100% | [10] 104% | [11] 104% | [12] 102% | [13] 94.9% | [14] 97.6% | [15] 90.2% | [16] 95.1% | [17] 103% | [18] 104%

Nc1ccc2c(c1)Cc1cc(N)c(N)cc1-2
inactive: [1] 82.2% | [2] 101% | [3] 96.7% | [4] 107% | [5] 105% | [6] 93.7% | [7] 97.9% | [8] 112% | [9] 106% | [10] 101% | [11] 84.4% | [12] 104% | [13] 104% | [14] 100% | [15] 73.3% | [16] 95.8% | [17] 110% | [18] 94.3%

O=C(c1ccccc1O)N1CCCC1
inactive: [1] 99.5% | [2] 94.8% | [3] 99.3% | [4] 98.9% | [5] 109% | [6] 95.8% | [7] 103% | [8] 110% | [9] 111% | [10] 101% | [11] 95.6% | [12] 88.9% | [13] 103% | [14] 100% | [15] 90.6% | [16] 88.5% | [17] 101% | [18] 107%

CCNc1ncnc2[nH]ncc12
inactive: [1] 143% | [2] 73.9% | [3] 72.3% | [4] 104% | [5] 108% | [6] 109% | [7] 124% | [8] 112% | [9] 109% | [10] 105% | [11] 103% | [12] 84.3% | [13] 102% | [14] 99.2% | [15] 93.3% | [16] 105% | [17] 106% | [18] 103%

CC(=O)c1cccc(N(C)S(=O)(=O)c2ccc(C)cc2)c1
inactive: [1] 44.7% | [2] 102% | [3] 101% | [4] 90.7% | [5] 87.7% | [6] 109% | [7] 82.5% | [8] 105% | [9] 102% | [10] 82.4% | [11] 87.8% | [12] 82.8% | [14] 81.7% | [15] 60.5% | [16] 94% | [17] 82.6% | [18] 49.8%
active: [13] 8.55%

CC(C)N(CCCC#N)C(C)C
inactive: [1] 108% | [2] 98.2% | [3] 92.8% | [4] 96.7% | [5] 88.7% | [6] 110% | [7] 103% | [8] 108% | [9] 86.7% | [10] 121% | [11] 94.2% | [12] 112% | [13] 103% | [14] 99.2% | [15] 83.7% | [16] 98.8% | [17] 106% | [18] 105%

Nc1ccc2ccccc2c1-c1c(N)ccc2ccccc12
active: [1] 4.26% | [8] 5.64% | [13] -4.5%
inactive: [2] 24.9% | [3] 44% | [4] 57.1% | [5] 66% | [6] 30.8% | [7] 45.8% | [9] 35.6% | [10] 16.5% | [11] 32.2% | [12] 61.5% | [14] 24.3% | [15] 19.6% | [16] 24.9% | [17] 66.3% | [18] 25.7%
